# Assay outcomes (PubChem)
# PNC inhibitor: blocks assembly of the perinucleolar compartment. PC3M PTB-GFP, PNC prevalence imaging, 16 h; hits give low values. activity change (PNC), negative = inhibition, % at 10 µM. 140,000 compounds, 3.1% hits;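 active = readout at or below -70, meaning at least 70% loss of cells showing the perinucleolar compartment, a nuclear body marking cancer cells; inconclusive = readout between -30 and a set limit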
#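 Compounds are pinned in duplicate onto adhered PC3M cells stably expressing GFP-tagged PTB and incubated 16 h at 37 C. Cells are then fixed, nuclei stained with Hoechst, and PNC-positive cells counted.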
# KDM4E inh: blocks human JMJD2E demethylase activity; B2RXH2; JMJD2E catalytic domain, FDH-coupled NADH fluorescence (FDH is formaldehyde dehydrogenase); 230,000 compounds, 1.6% hits; AID 2147; Potency, µM (highest dose often 57.1 µM), hits mostly inhibitors; note: nearly all actives have a fitted effect of over 50% in size
# ALDH1A1 block: blocks purified human ALDH1A1 activity; 220,000 compounds, 7.3% hits; AID 1030; Potency, µM (highest dose often 75.3 µM), most hits filed as inhibitors; Purified ALDH1A1, NADH fluorescence, propionaldehyde substrate
# Target sequence (P00352 whole entry, looked up): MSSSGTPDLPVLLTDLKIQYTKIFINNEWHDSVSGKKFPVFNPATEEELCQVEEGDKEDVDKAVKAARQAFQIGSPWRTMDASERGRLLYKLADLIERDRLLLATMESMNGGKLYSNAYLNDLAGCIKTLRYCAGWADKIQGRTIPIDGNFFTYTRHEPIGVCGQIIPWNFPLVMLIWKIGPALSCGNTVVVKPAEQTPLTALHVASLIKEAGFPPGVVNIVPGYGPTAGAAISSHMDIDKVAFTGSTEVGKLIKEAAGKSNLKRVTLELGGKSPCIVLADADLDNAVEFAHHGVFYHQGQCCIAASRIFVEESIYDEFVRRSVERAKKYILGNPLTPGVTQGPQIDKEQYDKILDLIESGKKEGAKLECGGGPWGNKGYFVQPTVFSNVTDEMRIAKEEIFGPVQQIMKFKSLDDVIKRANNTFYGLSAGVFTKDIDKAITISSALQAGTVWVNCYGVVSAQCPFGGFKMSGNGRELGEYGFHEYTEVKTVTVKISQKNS
# HPGD inh: inhibitors of human 15-hydroxyprostaglandin dehydrogenase (HPGD). purified HPGD, NADH fluorescence kinetic, PGE2 substrate. Potency, µM, actives largely listed as inhibitors. 150,000 compounds, 4.3% hits
#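 20 nM HPGD preincubated 15 min at room temperature with compound in 50 mM Tris-HCl pH 8, 0.01% Tween 20. Started with 1 mM NAD+ and 30 uM prostaglandin E2; NADH fluorescence (360/450 nm) read 5 times over 30-s intervals, last minus first.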
# A number is an active result; - = inactive; ? = inconclusive; . = no result shown; [ ] = dose if it differs, or a comment. Only some compounds are listed: those with a hit (about 11% of all), similar ones and a draw of the others. Unless noted, calls come from the whole dose curve; as a rule, active = well fitted inhibition curve with a large enough effect (not every such curve was filed as active); inconclusive = small, poorly fitted or top-dose-only effect, or another doubt; inactive = no such curve, though single readings can be large or run the other way.
SMILES,PNC inhibitor,KDM4E inh,ALDH1A1 block,HPGD inh
COC(=O)CSc1ccc2nnc(-c3ccc(OC)c(OC)c3)n2n1,-,-,-,?
Cc1cccc(C(=O)NC(=S)NNC(=O)c2ccccc2Cl)c1,-,?,22µM,-
Fc1ccc(Nc2ccnc(-c3ccccc3C(F)(F)F)n2)cc1,.,.,-,.
Cc1ccc(-n2c(C)cc(/C=N/NC(=O)c3ccncc3)c2C)c(C)c1,-,-,13µM,-
CN1C(=O)SC(Nc2ccc(F)cc2)C1=O (centres undefined),-,-,?,-
CC1(C)Cc2c(sc3c2c(N)nc(=S)n3Cc2ccccc2)CO1,.,-,?,.
O=C(CSc1nc(Nc2ccccc2)nc(N2CCOCC2)n1)N1CCCC1,?,-,-,-
CN1CCN(C(=S)NC(=O)c2ccc(S(=O)(=O)N3CCOCC3)cc2)CC1,.,-,9.5µM,.
Cc1cnc(NC(=O)COc2cccc3c2OC(C)(C)C3)s1,-95,-,-,-
Cc1nn(-c2ccccc2)c2sc(C(=O)N3CCc4ccccc4C3)cc12,-,?,?,?
O=C1CCCc2c1cc(-c1ccccc1)n2-c1ccc(O)cc1,-,-,-,-
COc1ccc2cc(C(=O)Nc3ccc(O)cc3)sc(=O)c2c1OC,-,-,-,25µM
Cc1ccc(O)c(C2=Nc3ccccc3N=C(c3ccc([N+](=O)[O-])cc3)C2)c1,-,-,-,-
COc1ccc2nc(SCC(=O)Nc3ccc(S(=O)(=O)Nc4nccc(C)n4)cc3)[nH]c2c1,-,-,?,28µM
C/C(CC(=O)Nc1ccccn1)=N\NC(=O)c1ccc2ccccc2c1,?,-,5.6µM,-
Cc1occc1C(=O)N/N=C/c1ccccn1,.,-,28µM,.
CC(=O)N1[C@H](C)C=C[C@]1(Cc1ccccc1)C(=O)NCc1cc(F)cc(C(F)(F)F)c1,?,-,-,-
Cc1onc(-c2c(Cl)cccc2Cl)c1C(=O)NNc1ccccc1,.,?,22.4µM,.
COc1ccc(C(=O)c2ccc(N(C)C)cc2)c2ccccc12,-96.6,-,-,-
O=C(Cc1c[nH]c2ccccc12)Nc1ccc(N2CCOCC2)cc1,.,-,?,.
Cc1c(C(=O)N2CCCCCC2)oc2ccccc12,-,-,-,16µM
Cc1cc(C)c2cc(CN(Cc3nnnn3C3CCCCC3)CC3CCCO3)c(=O)[nH]c2c1 (centres undefined),-,?,4.47µM,-
O=C(NCCOC12CC3CC(CC(C3)C1)C2)c1cccc(Br)c1,-,-,7.1µM,-
CCN(CC)P(=O)(Nc1ccccc1Br)c1ccc(N(C)C)cc1NC(=O)c1ccco1 (centres undefined),.,?,-,.
CCc1cccc2c1NC(=O)[C@]21[C@@H]2C(=O)N(Cc3ccccc3)C(=O)[C@@H]2[C@@H]2CCCN21,-,-,?,-
SMILES,PNC inhibitor,KDM4E inh,ALDH1A1 block,HPGD inh
Cc1nc2c(O)cccc2c(=O)[nH]1,.,13µM,-,-
CC(=O)OCC(=O)NCc1ccc2c(c1)OCO2,?,-,-,20µM
Cc1nn(CCO)c(N)c1C1(O)C(=O)Nc2c(Cl)cc(Cl)cc21 (centres undefined),.,-,?,.
Cn1c(=O)c2c(nc(CN3CCN(Cc4ccccc4)CC3)n2CCN2CCOCC2)n(C)c1=O,?,-,?,-
Cc1nc(-c2nnc(SCC(=O)Nc3cc(Cl)cc(Cl)c3)n2C)cs1,.,-,.,.
CCCCC/C=C\C/C=C\C/C=C\C/C=C\CCCC(=O)O[C@@H](CO)COC(=O)CCCCCCCCCCCCCCCCC,.,-,-,-
O=S(=O)(NCc1ccco1)c1cccc2cccnc12,-100,-,-,-
O=C(c1ccc(S(=O)(=O)N2CCOCC2)cc1)N(c1cccc(Cl)c1)C1C=CS(=O)(=O)C1 (centres undefined),.,-,-,.
COc1ccc(CSc2nc(C)[nH]c2[N+](=O)[O-])cc1[N+](=O)[O-],.,-,.,.
CC(OC(=O)CNC(=O)c1ccc2c(c1)OCO2)C(=O)NCCC1=CCCCC1 (centres undefined),?,-,-,18µM
Nc1nc(-c2ccccc2)c(N=Nc2cccnc2)s1,.,-,20µM,.
O=C(c1ccc2nc(N3CCOCC3)sc2c1)N1CCCC1,-,-,-,14µM
CCN(CC)S(=O)(=O)c1cc(NC(=O)CSc2nccn2C)ccc1C,.,-,-,.
CCCCCCCCC,.,.,-,-
COC(=O)c1ccc(/C=N/OCC(=O)NCc2ccc(F)cc2)cc1,.,-,-,.
O=C(CSc1nc2c([nH]c3ccccc32)c(=O)n1-c1cccc(Cl)c1)N1CCOCC1,-,?,-,-
CCOC(=O)c1nc(Nc2ccc(N3CCC(C)CC3)cc2)c2ccccc2n1,.,-,-,.
C=CCn1c(SCC(N)=O)nnc1-c1cccc(Br)c1,?,-,-,-
COC(=O)CSc1nc2c(c(-c3ccc(C)o3)c1C#N)CCCC2,-,?,?,?
O=C(NNC(=S)Nc1cccc(Cl)c1)c1ccccc1OC(F)F,-,-,25µM,-
COc1ccc(OCCCC(=O)NCC(C)C)cc1,?,-,-,25µM
COc1cccc(N2CC(C(=O)Oc3ccc4ccccc4c3)CC2=O)c1 (centres undefined),-,-,-,-
O=C(NNC(=S)Nc1ccccc1)Nc1ccccc1,.,?,14.1µM,.
Cc1cc(C(=O)CCl)c(C)n1CCc1ccc(F)cc1,.,-,0.4µM,.
N#CC1CCCc2c1[nH]c1ccc([N+](=O)[O-])cc21 (centres undefined),.,-,.,.
SMILES,PNC inhibitor,KDM4E inh,ALDH1A1 block,HPGD inh
COc1ccc(OC)c(N(CC(=O)Nc2ccc3c(c2)OCO3)S(=O)(=O)c2ccccc2)c1,-,-,-,32µM
COc1ccccc1CN1CCNC(=O)C1CC(=O)NCCC1=CCCCC1 (centres undefined),.,?,25µM,.
Cc1ccc2cc(CN(CC3CCCO3)S(=O)(=O)c3ccccc3)c3nnnn3c2c1 (centres undefined),-100.0,-,7.08µM,-
Cc1onc(-c2ccccc2)c1C(=O)Nc1nnc(N2CCCCCC2)s1,-108,?,?,-
COc1ccc(S(=O)(=O)Nc2ccccc2C(=O)NC(C)(C)C)cc1OC,-112,-,?,?
Cc1nccn1Cc1cccc2ccccc12,-,-,-,-
COC(=O)C1=C(C)N(CCc2c[nH]c3ccc(OC)cc23)C(=O)C1,.,-,18µM,.
COc1ccc(Oc2coc3cc(OC(=O)/C=C/c4ccc(F)cc4)ccc3c2=O)cc1,-,-,-,.
N[C@@H](CSCc1ccccc1)C(=O)O,.,.,-[13.5 µM],-
COc1ccc(N2CCN(C(=O)c3oc4ccccc4c3C)CC2)cc1,.,-,-,.
O=C(N/N=C/c1c(Nc2cccc(C(F)(F)F)c2)nc2ccccn2c1=O)c1ccccc1[N+](=O)[O-],-113,-,-,-
O=c1[nH]c(CSc2ncnc3sc(-c4ccccc4)cc23)nc2ccccc12,.,-,?,.
